Source: PubChem
Tb PGK inh: qHTS Assay to Find Inhibitors of Phosphoglycerate Kinase. AID 602233, 2012. 380,000 compounds, 0.043% hits. Phosphoglycerate kinase, glycosomal (Trypanosoma brucei brucei), P07378. Potency, µM (titrated, usually from 57.5 µM), inactives show at the highest dose activity change, negative = inhibition, hits mostly inhibitors. PGK/GAPDH coupled, Kinase-Glo luminescence, 60 min; also: potency is read from the fitted curve at half-maximal effect; nearly all actives have a fitted effect of over 60% in size
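Recombinant glycosomal PGK reaction used 1,3-bisphosphoglycerate generated in-well by GAPDH (100nM final) in 100mM TEA pH 7.6, 5mM MgCl2, 0.01% Tween-20. After 60 minutes at room temperature, ATP was read by Kinase-Glo Plus luminescence end-point.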
PI4K2A inh: qHTS for small molecular inhibitors of PI4K2A | Phosphatidylinositol 4-kinase type 2-alpha (Homo sapiens), Q9BTU6 | purified PI4K2A, ADP-Glo luminescence, 1 h; stronger effect = lower value | activity change, negative = inhibition, % at 76.9 µM | 420,000 compounds, 0.13% hits; in the data active = activity change below about -50%; inconclusive = mostly about -30% to -49%;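 also: -100% = wells without enzyme as full effect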
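Compounds are screened against recombinant PI4K2A using PI as substrate and ATP, the latter dispensed at 300 microM. Reactions run one hour at ambient temperature before ADP-Glo detection; full inhibition defined by wells lacking enzyme.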
PI5P4K alpha inh: qHTS for Inhibitors of phosphatidylinositol 5-phosphate 4-kinase (PI5P4K); Phosphatidylinositol 5-phosphate 4-kinase type-2 alpha (Homo sapiens), P48426; PI5P4Kalpha enzyme, ADP-Glo luminescence, 60 min; stronger effect = lower value; max response, %; 330,000 compounds, 1.2% hits; active = max response of -50% or lower; inconclusive = between -30% and -50%; inactive = -30% or higher; also: value at the top dose of about 77 µM
Target sequence (P48426 whole entry, looked up): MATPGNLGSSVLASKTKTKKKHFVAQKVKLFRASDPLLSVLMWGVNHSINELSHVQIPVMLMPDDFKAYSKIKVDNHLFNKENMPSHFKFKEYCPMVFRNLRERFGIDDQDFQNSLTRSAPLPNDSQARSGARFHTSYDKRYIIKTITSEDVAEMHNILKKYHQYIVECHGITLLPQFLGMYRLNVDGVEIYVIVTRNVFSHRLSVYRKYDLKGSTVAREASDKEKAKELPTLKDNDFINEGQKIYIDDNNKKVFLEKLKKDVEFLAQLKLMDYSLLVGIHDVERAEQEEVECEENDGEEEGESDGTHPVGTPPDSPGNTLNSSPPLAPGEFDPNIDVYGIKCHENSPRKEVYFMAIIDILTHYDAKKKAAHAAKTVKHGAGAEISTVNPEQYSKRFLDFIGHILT
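Quantitative HTS of the MLSMR library against PI5P4Kalpha with substrate. ATP added last at 5 microM final; room temperature, 60 minutes. Remaining ATP depleted, ADP converted and read as luminescence.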
Pin1 inh: qHTS Assay to Find Inhibitors of Pin1; Peptidyl-prolyl cis-trans isomerase NIMA-interacting 1 (Homo sapiens), Q13526; Potency, µM (highest dose often 115 µM), inactives show top-dose activity, negative = inhibition, most hits filed as inhibitors; 390,000 compounds, 0.009% hits; Pin1 FP peptide displacement, HiFluor488, 10 min; active = well fitted inhibition curve with a large enough effect in the polarisation, with a control signal flat, not every such curve was filed as active; inconclusive = small, poorly fitted or top-dose-only effect, or effect the other way, or a change in a side signal; inactive = no such curve, though single readings can be large or run the other way; the % refers to the polarisation; also: potency is read from the fitted curve at half-maximal effect
Target sequence (Q13526 whole entry, looked up): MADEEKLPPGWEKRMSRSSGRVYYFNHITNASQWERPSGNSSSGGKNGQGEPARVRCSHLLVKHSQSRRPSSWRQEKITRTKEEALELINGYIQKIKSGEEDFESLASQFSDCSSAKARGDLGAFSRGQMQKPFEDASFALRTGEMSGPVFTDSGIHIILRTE
ADP-Glo counter: qHTS for Inhibitors of PI5P4K: ADP-Glo counter assay | shares compounds with PI5P4K alpha inh | ADP-Glo detection counter-screen, luciferase luminescence, no enzyme | Potency, µM (top dose mostly 76.9 µM), for inactives: at the highest dose activity change, negative = inhibition, most hits filed as inhibitors | 1,100 tested, under 10 active
An asterisk follows results filed as active; i = inactive; ? = inconclusive; nt = no result given. Only a selection was taken, and hits are over-represented in it overall. Unless noted, calls follow the shape of the dose curve; as a rule, active = well fitted curve in the direction sought with a large enough effect; inconclusive = small, poorly fitted or top-dose-only effect, or another doubt; inactive = no such curve, though single readings can be large; an effect the other way counts as inactive or inconclusive. Unless noted, % is scaled to controls: 0 for no effect and ±100 for the full control effect.

SMILES | Tb PGK inh | PI4K2A inh | PI5P4K alpha inh | Pin1 inh | ADP-Glo counter
CCOc1cc(CNS(=O)(=O)c2cn(C)cn2)cc(OCC)c1OCC | i | -3 | 1 | 5% | nt
NS(=O)(=O)c1cccc(NC(=O)CSc2nnnn2-c2ccccc2)c1 | 1% | 7 | -89* | -1% | -6%
Cc1ccnc2nc(C(=O)OCC(=O)NC3CCCC(C)C3C)nn12 (centres undefined) | 8% | -14 | -11 | 1% | -9%
O=C(COc1ccccc1Cl)c1ccc[nH]1 | -4% | -5 | -51* | 36% | -1%
O=[N+]([O-])c1cccc(OCCN2CCC(Cc3ccccc3)CC2)c1 | -10% | 9 | -7 | ? | nt
O=C(CSc1nc2[nH]c(=O)cc(O)c2s1)Nc1cccc(Br)c1 | -3% | -6 | ? | 13% | nt
O=C1NC(c2cccs2)Nc2ccccc21 (centres undefined) | 5% | -1 | -58* | 1% | 2%
COc1ccc(CN(Cc2ccccc2)S(=O)(=O)c2ccccc2)cc1COc1ccc(NC(C)=O)cc1 | nt | nt | nt | 3% | nt
O=C(CSc1nnc(-c2ccc(OC(F)F)cc2)o1)NC(=O)NCc1ccco1 | -9% | -10 | -54* | 33% | -3%
COc1ccccc1N1C(=O)C2CC(C)=C(C)CC2C1=O (centres undefined) | nt | -1 | nt | 7% | nt
Cc1ccc(-c2csc3nc4cc(C(N)=O)ccc4c(=O)n23)cc1 | -7% | -21 | -51* | ? | -5%
CC(C)Cc1nnc(NC(=O)CC(=O)Nc2ccccc2C(=O)O)s1 | -6% | 1 | -57* | 4% | 0%
CCOc1ccc(CCNS(=O)(=O)c2cn(C)cn2)cc1OCC | i | -2 | -26 | -8% | 0%
COc1cc(O)oc1C=Nc1ccc(Cl)cc1 | -5% | -2 | 4 | -5% | nt
COc1ccc(N2CSC3=C(C#N)C(c4cc(OC)c(OC)cc4OC)CC(=O)N3C2)c(OC)c1 (centres undefined) | i | -13 | ? | 50% | nt
CCCCC1Cc2[nH][nH]c(=O)c2C(c2ccc(F)cc2)O1 (centres undefined) | nt | -11 | -51* | nt | -2%
COc1cc(OC)cc(C(=O)Nc2nc3ccc(S(C)(=O)=O)cc3s2)c1 | -7% | -5 | -74* | 52% | -16%
Cc1nn2c(=O)[nH]cnc2c1Cl | -9% | -3 | -59* | nt | 3%
CCN(CC)S(=O)(=O)c1ccc2c(c1)N(CC(=O)NCCc1ccc(OC)c(OC)c1)C(=O)CO2 | i | 3 | nt | 1% | nt
CCOc1ccc(Cl)cc1S(=O)(=O)n1cnc2ccccc21 | 0% | -10 | 1 | 0% | -7%
COc1ccccc1NC(=O)c1ccccc1NC(=O)c1ccccc1 | 4% | -3 | nt | -4% | nt
CCOC(=O)c1ccc(-c2ccc3ncnc(NCc4cccs4)c3c2)o1 | nt | nt | nt | 33% | nt
O=C(Cn1cnc2scc(-c3cccc([N+](=O)[O-])c3)c2c1=O)NCc1ccco1 | ? | -15 | -94* | nt | 4%
CC(=O)Nc1cccc2ccc(O)cc12 | -2% | -3 | -62* | 3% | 2%
O=C(Nc1cccc(S(=O)(=O)NC2=NCCCCC2)c1)c1cc(-c2ccco2)nc2ccccc12 | -15% | ? | -73* | ? | -10%
SMILES | Tb PGK inh | PI4K2A inh | PI5P4K alpha inh | Pin1 inh | ADP-Glo counter
Cn1nnnc1Sc1ncnc2scc(-c3ccc4ccccc4c3)c12 | nt | nt | nt | 29% | nt
CCC(=O)Oc1ccc(C(=O)Nc2cccc(C(=O)c3ccccc3)c2)cc1 | 2% | 19 | -67* | 2% | 3%
COCCN(C(=O)COC(=O)Cc1coc2cc3c(cc12)CCC3)c1c(N)n(Cc2ccccc2)c(=O)[nH]c1=O | -22% | 0 | -50* | 9% | -5%
Cc1ccc(C)c(N2CCN(C(=O)CSc3ccsc3[N+](=O)[O-])CC2)c1 | -13% | -2 | ? | -3% | nt
CCC(=O)c1ccc(OCC(=O)N2CCN(S(=O)(=O)c3ccc(Cl)s3)CC2)cc1 | -1% | -8 | -54* | 1% | -11%
Cc1ccc(NC(=O)c2ccc3c(c2)NC(=O)CS3)nc1 | 5% | -3 | -57* | 40% | -9%
CCOC(=O)C1=C(C)OC(=Cc2ccccc2)C1=O | -9% | -7 | 0 | nt | nt
O=C(Nc1ccc(Br)cc1)c1cc([N+](=O)[O-])cc([N+](=O)[O-])c1 | 7% | 2 | -3 | 6% | nt
CN(c1ccccc1)c1ccc(CNc2nn3c(=O)c4ccccc4nc3s2)cc1 | nt | nt | nt | -1% | nt
COc1ccc2nc(Nc3sc4c(c3C(N)=O)CCCC4)sc2c1 | -6% | -4 | -70* | 40% | 1%
CC(C)C(=O)Nc1ccccc1N1CCN(S(C)(=O)=O)CC1 | i | -9 | 0 | -4% | -5%
Fc1cccc(Cl)c1CNc1ccc(N2CCCC2)cc1 | 6% | -7 | -63* | 1% | -21%
O=S(=O)(c1ccc2c(c1)OCCO2)N1CCN(S(=O)(=O)c2ccccc2Cl)CC1 | nt | nt | nt | -15% | nt
Cc1ccc(CNC(=O)CSc2ncccn2)cc1 | i | -3 | ? | ? | 3%
O=C(NCc1ccco1)c1ccc(-c2ccc3nccn3c2)cc1 | nt | -13 | -20 | nt | nt
c1ccc(C(O[C@H]2CCCN(CCc3ccc4c(c3)OCO4)C2)c2ccccc2)cc1 | nt | -4 | nt | nt | nt
CCc1c(C)sc(NC(=O)Cn2nc(C)c([N+](=O)[O-])c2C)c1C(N)=O | 10% | 5 | -58* | 8% | 0%
O=c1ccc2ccc(Oc3ccc(Cl)cc3[N+](=O)[O-])cc2o1 | i | 5 | 0 | -14% | nt
O=C(NCC1CCCCC1)c1cccc([N+](=O)[O-])c1 | -9% | 8 | -62* | 1% | 1%
Cc1cc(C)c(OCC(=O)N(Cc2ccc(N(C)C)cc2)Cc2ccco2)c(C)c1 | nt | -1 | nt | -3% | nt
NC1=NC(=O)/C(=C/c2ccc(-c3ccc(S(N)(=O)=O)cc3)o2)S1 | -12% | -16 | -12 | ? | nt
Cc1ccc(C2NC(=S)NC3=C2C(=O)CCC3)cc1 (centres undefined) | 4% | 2 | 3 | 0% | nt
CCN(CC)C(=O)CSc1nc2ccc(NC(=O)CSc3nnc(N)s3)cc2s1 | -10% | -11 | -57* | ? | -3%
COC(=O)[C@]12C[C@H](CC(=O)NCc3ccccc3)C(=O)N(CCC3=CCCCC3)C1=C[C@H](C1CCCC1)O[C@@H]2C | nt | -2 | nt | nt | nt
